Laboratory results reported in PubChem BioAssay (Tox21).
Results filed as inconclusive are left out. Entries that show only a call come without a potency. Activity calls are given as the source filed them. Calls come from the whole dose curve.

assay: p53 small molecule agonists, cell-based qHTS assay with human liver microsomes: qHTS cell viability counter screen (AID 1963579); conditions: p53RE-bla HCT-116 viability, ATP luminescence, 16 h, HLM; series mostly up to 66 µM; note: nearly all actives have a fitted effect of over 45% in size
Source text: National Center for Advancing Translational Sciences [NCATS]
Division of Preclinical Innovation [DPI]
U.S. Environmental Protection Agency [EPA]
National Institutes of Environmental Health Sciences [NIEHS]
National Toxicology Program [NTP]
U.S. Food and Drug Administration [FDA]
p53, a tumor suppressor protein, is activated following cellular insult, including DNA damage and other cellular stresses. The activation of p53 regulates cell fate by inducing DNA repair, cell cycle arrest, apoptosis, or cellular senescence. The activation of p53, therefore, is a good indicator of DNA damage and other cellular stresses. […] The activation of the reporter gene under culture conditions can be detected by fluorescence intensity. This cell line was used to screen the Tox21 10K compound library in the condition of presence of human liver microsomes and to identify agonists that activate the p53 signaling pathway after in vitro metabolic activation (Ooka et al., Archive of Toxicology 96:1975-1987, 2022).
Tox21 Assay Protocol Summary:
The p53RE-bla cells were dispensed at 4,000cells/3ul/well in 1536-well black-clear bottom plates. After the assay plates were incubated at 37 C, 5% CO2 incubator for 5 hours, 23 nL of compounds dissolved in DMSO, positive controls or DMSO only was transferred to the assay plate. Following compound addition, 3 uL of human liver microsomes (XenoTech, Kansas City, KS) at final concentration of 0.5 mg/mL and 1uL of B-Nicotinamide adenine dinucleotide 2'-phosphate (NADPH) at final concentration of 0.5 mg/mL were transferred to the assay plate. The plates were incubated at 37 C for 16 hours. 1 uL of LiveBLAzer detection mixture was added to each well and the plates were incubated at room temperature in the dark for 2 h. Fluorescence intensity at 460 and 530 nm emission and 405 nm excitation were measured by an Envision plate reader. For cell viability readout that measures cytotoxicity, 4 ul/well of CellTiter-Glo reagent was added into the assay plates using a Flying Reagent Dispenser. After 30 min incubation at room temperature, the luminescence intensity in the plates was measured using a ViewLux plate reader.

Compound | Potency
CCOP(=S)(OCC)Oc1ncn(-c2ccccc2)n1 | inactive
CCOP(O)OCC | inactive
Cc1cc2c3c(c1)C(c1ccccc1)=N[C@@H](NC(=O)c1ccncc1)C(=O)N3CC2 | inactive
CCOc1cc(OP(=S)(OC)OC)nc(CC)n1 | inactive
CCCCCCCCCCCCCN1CC(C)OC(C)C1 (stereo not given) | inactive
CC/C(=N\OC/C=C/Cl)C1=C(O)CC(C2CCOCC2)CC1=O (stereo not given) | inactive
O=C(OC1CCCCC1)c1ccccc1C(=O)OC1CCCCC1 | inactive
Cc1ccccc1C(=O)Nc1cccc(OC(C)C)c1 | inactive
Oc1c(Cl)c(Cl)cc(Cl)c1Cl | inactive
Clc1cc(C(Cl)(Cl)Cl)cnc1Cl | inactive
CCN(CCO)CCn1c(Cc2ccccc2)nc2c1c(=O)n(C)c(=O)n2C | inactive
C#CC1(O)CCCCC1 | inactive
C[N+](C)(C)CCOC(=O)C(O)(c1ccccc1)c1ccccc1 | inactive
CCCN(CCC)c1c([N+](=O)[O-])cc(C(F)(F)F)cc1[N+](=O)[O-] | inactive
Cc1cccc(C)c1NC1=NCCCS1 | inactive
COC1=CC(=O)O[C@@H](/C=C/c2ccccc2)C1 | inactive
Cc1c(F)c(F)c(COC(=O)C2C(/C=C(\Cl)C(F)(F)F)C2(C)C)c(F)c1F (stereo not given) | inactive
CCOP(=O)(OCC)O/C(=C/Cl)c1ccc(Cl)cc1Cl | inactive
O=C1c2ccccc2C(=O)C1C(=O)C(c1ccccc1)c1ccccc1 | inactive
CC(Cc1ccc2c(c1)OCO2)NO (stereo not given) | inactive

Compound | Potency
CCCN(CCC)C(=O)Cc1c(-c2ccc(Cl)cc2)nc2ccc(Cl)cn12 | inactive
CC(C)(C)C(=O)C(Oc1ccc(Cl)cc1)n1cncn1 (stereo not given) | inactive
O=C(N/N=C/c1ccc([N+](=O)[O-])o1)c1cc([N+](=O)[O-])cc([N+](=O)[O-])c1O | inactive
CCCCC(=O)Cl | inactive
CCNc1nc(NC(C)C(C)C)nc(SC)n1 (stereo not given) | inactive
CCN(CC)C(=O)Cl | inactive
O=C(O)CC(Cl)C(=O)O (stereo not given) | inactive
CN1C(=S)CN=C(c2ccccc2)c2cc(Cl)ccc21 | inactive
CO/N=C(\C(=O)OC)c1ccccc1CO/N=C(\C)c1cccc(C(F)(F)F)c1 | inactive
CCCC[N+](=O)[O-] | inactive
COc1c2c(cc3c1OCO3)CCN(C)C2 | inactive
BrCBr | inactive
Cc1ccccc1 | inactive
O=C(N[C@H]1CN2CCC1CC2)c1ccc2c(c1)OCCO2 | inactive
COc1cc(Cl)c(OC)cc1Cl | inactive
O=C(NC(=O)c1c(F)cccc1F)Nc1ccc(Oc2ccc(C(F)(F)F)cc2Cl)cc1F | inactive
CCOP(=O)(O)C(N)=O | inactive
COP(=S)(OC)Oc1ccc([N+](=O)[O-])cc1Cl | inactive
O=C(O)c1cc(I)cc(I)c1I | inactive
O=[N+]([O-])C(Br)(CO)CO | inactive
